Compounds with a hit are over-represented: about 3.4% of the library has one in this group of screens.
TEAD-YAP block = TEAD-YAP interaction inhibition; inhibition, % at 9.12 µM; HEK-TIYL cells, TEAD-Gal4/YAP UAS-luciferase luminescence; hit rate 1.4% among 640,000; in the data active = inhibition above about 32%;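 also: 0% = median of test compound wells and 100% = reference inhibitor wells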
GPR151 ag = activators of human GPR151. Q8TDV0. PathHunter beta-arrestin GPR151 cells, luminescence. activation, % at 11.2 µM. hit rate 1% among 650,000. AID 1508602; in the data active = activation above about 4.9%;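 also: 0% = median of compound wells and 100% = cells with positive control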
Target sequence (Q8TDV0 whole entry, looked up): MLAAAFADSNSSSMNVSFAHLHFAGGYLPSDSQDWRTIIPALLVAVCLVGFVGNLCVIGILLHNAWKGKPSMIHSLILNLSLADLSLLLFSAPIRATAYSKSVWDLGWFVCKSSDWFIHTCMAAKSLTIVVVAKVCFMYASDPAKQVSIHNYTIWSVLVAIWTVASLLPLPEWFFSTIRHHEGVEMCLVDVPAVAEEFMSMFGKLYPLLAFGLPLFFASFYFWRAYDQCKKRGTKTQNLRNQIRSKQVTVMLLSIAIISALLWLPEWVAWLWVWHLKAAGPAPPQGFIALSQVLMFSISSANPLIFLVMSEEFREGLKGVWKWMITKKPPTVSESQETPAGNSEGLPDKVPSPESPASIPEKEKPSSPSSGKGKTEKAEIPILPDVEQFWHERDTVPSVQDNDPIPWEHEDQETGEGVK
MITF primary = inhibitors of human MITF; inhibition, % at 2.6 µM; AID 1259374; AlphaScreen MITF homodimerization, bead proximity signal; O75030; hit rate 0.91% among 650,000; in the data active = inhibition above about 50%;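 also: 0% = vehicle wells with protein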
FBW7 activator = activators of human E3 ligase FBW7 | Q969H0 | AlphaScreen FBW7–phospho-cyclin E peptide binding, activator screen | normalized activity (activation), % at 26.1 µM | hit rate 0.13% among 650,000 | AID 1259310; in the data active = normalized activity above about 1.9%;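 also: purified mutant Fbw7 with reduced substrate affinity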
Numbers without * were called inactive.

SMILES	TEAD-YAP block	GPR151 ag	MITF primary	FBW7 activator
COC(=O)C1(C(F)(F)F)N=C2C=CC(Br)=CN2C(c2ccccc2)=N1 (configuration not stated)	9	1	-6	0
Cc1cc(NCc2cccc(C(F)(F)F)c2)nc(Nc2ccc(-n3ccnc3)cc2)n1	50*	1	0	0
COc1ccc(-c2noc(-c3ccco3)n2)cc1	60*	-10	-10	0
CC(C)OCCCNC(=O)c1cc2c(Cl)nc3ccccc3c2s1	-5	0	22	0
CCC(=O)Nc1ccc(C2=Nn3c(COc4ccc(OC)cc4)nnc3SC2)cc1	48*	-2	-5	0
COc1ccc(Br)cc1C1C=C(c2cccs2)Nc2nnnn21 (configuration not stated)	42*	0	17	0
O=C(Oc1ccc2c3c(c(=O)oc2c1)CCC3)c1cccs1	-6	-1	-2	0
O=C(CSc1nc2c(ccc3ccccc32)[nH]1)c1ccccc1	-64	0	5	0
CC1CC(C)CN(S(=O)(=O)c2ccc(C(=O)N=c3sc4cc(Cl)ccc4n3C)cc2)C1 (configuration not stated)	3	0	13	0
CNc1nc(Nc2ccc(C)c(C)c2)c2nccnc2n1	6	-2	0	1
CCCCc1c(C)c2cc([N+](=O)[O-])c(O)c(C)c2oc1=O	-5	-1	34	0
O=C(Nc1ccc(Br)cc1)c1ccc(F)c(S(=O)(=O)NC2CCCCCC2)c1	40*	0	-3	0
COc1ccc(C2C(C(=O)Nc3cc(OC)c(OC)c(OC)c3)c3ccccc3C(=O)N2C)cc1 (configuration not stated)	54*	0	-6	0
CC(C)n1c(NCc2cccnc2)nc2c(Nc3ccccc3)ncnc21	53*	-6	8	0
CCCn1c(=O)[nH]c2c(C(N)=O)nc(-c3ccc(N(C)C)cc3)nc21	6	1	10	0
O=C(Nc1ccccc1)c1ccc2nc(NC(=O)C3CCCCC3)sc2c1	2	-2	-7	0
CCOC(=O)C1=CN(C(C)C)C=C(C(=O)OCC)C1c1ccccc1Br	-4	0	-6	2.0*
Cc1ccc(S(=O)(=O)N2c3ccc(C)cc3-c3ccccc3S2(=O)=O)cc1	50*	3	-3	0
O=C(CCc1ccccc1)Nc1cc(Cl)ccc1Cl	-8	-1	6	0
Cn1ccc2cc(-c3cc(N)nc(N)n3)ccc21	-4	0	-3	0
O=C1CCCN1CCCNc1nc(N2CCOCC2)nc2c1ncn2-c1ccsc1	57*	0	-1	0
COc1cccc(-c2csc3nnc(SCC(=O)c4ccc(NC(C)=O)cc4)n23)c1	3	0	10	13*
COc1cc(C(=O)N/N=C(\C)c2ccc(N)cc2)cc(OC)c1OC	49*	0	-14	0
Nc1nonc1N=NN(CC(=O)Nc1c(Cl)cccc1Cl)c1nonc1N	-3	-1	8	0
CCOC(=O)C1=C(C)NC2=C(C(=O)CC(C)(C)C2)C1c1ccc(Cl)cc1Cl (configuration not stated)	-1	-2	3	0
SMILES	TEAD-YAP block	GPR151 ag	MITF primary	FBW7 activator
Cc1nn(C)cc1CN1CCC(CO)(Cc2ccccc2Cl)CC1	5	1	-2	0
O=C(N/N=C/c1c(O)ccc2ccccc12)c1[nH]ncc1Br	42*	0	26	-1
CC(=NCc1cccnc1)c1c(C)[nH]n(-c2nc3ccccc3s2)c1=O	42*	-8	8	0
CCC(=O)NC(c1ccco1)c1cc(Cl)c2cccnc2c1O (configuration not stated)	37*	0	38	0
CC1CC2(C)Oc3ccccc3CC2C(C)C1CNCCCN(C)C (configuration not stated)	38*	0	23	0
O=C(NC1CC1)c1ccc(-c2nc(NCCN3CCOCC3)c3ncn(-c4ccsc4)c3n2)cc1	37*	2	4	0
COc1cc([C@@H]2c3cc4c(cc3C(OC3O[C@@H]5COC(C)O[C@H]5[C@H](O)[C@H]3O)C3COC(=O)[C@@H]32)OCO4)cc(OC)c1O (some centres not stated)	-26	0	8	0
Cn1c2c(c(=O)n(C)c1=O)C(C(F)(F)F)(C(F)(F)F)N=C(c1ccccc1)N2	2	3	1	0
Cc1ccc(P(=Nc2cc(Cl)ccc2C)(N(C)C)N(C)C)o1	2	0	22	0
O=C(NCc1ccc(F)cc1)c1cnc(N2CCN(c3ccccn3)CC2)c2ccccc12	8	-1	1	0
O=C(CN1CCc2nc(N3CCCCC3)[nH]c(=O)c2C1)NCc1cccs1	8	1	12	0
Cc1ccc(S(=O)(=O)CCC(=O)NC23CC4CC(CC(C4)C2)C3)cc1	1	-2	8	1
COc1cccc(/C=N/Nc2ncnc3nc[nH]c23)c1	48*	-3	8	0
Cc1ccc(C(=O)Nc2ccc(O)c(C)c2)cc1	93*	-5	-5	0
Clc1ccc(-n2ncc3c(N4CCCC4)ncnc32)cc1	35*	3	-3	0
CC(=O)c1ccc(OCC(=O)Nc2nccs2)cc1	55*	-6	6	0
CC(C)c1ccc(NC(=O)CSc2nc3[nH]ncc3c(=O)n2-c2ccc(Cl)cc2)cc1	21	0	5	0
O=C(CCCOc1ccc(Cl)cc1Cl)Nc1ncn[nH]1	-7	-1	-10	0
COc1ccc(-c2cc(C)cc3c2OC(CNC(=O)CC(C)C)C3)nn1 (configuration not stated)	-1	0	11	0
O=C(CSCc1ccc(Cc2ccc(CSCC(=O)Nc3ccccc3)cc2)cc1)Nc1ccccc1	35*	-1	11	0
N#Cc1cc2c(nc1SCC(=O)Nc1ccccc1)CCCC2	-38	-1	-7	0
CCOC(=O)C1=C(C)N=c2s/c(=C/c3ccc(-c4cccc([N+](=O)[O-])c4)o3)c(=O)n2C1c1ccc(N(C)C)cc1 (configuration not stated)	-10	0	9	0
CC(C)(C)c1ccc(/C=N/NC(=O)C2COc3ccccc3O2)cc1 (configuration not stated)	35*	-1	6	0
O=C(CSc1ccc(-c2ccc(-n3ccnc3)cc2)nn1)N1CCc2ccccc21	-17	-1	-35	2.3*
COc1cccc(NC(=O)CNC(=O)c2nn(-c3ccc(OC)c(OC)c3)c(=O)c3ccccc23)c1	34*	-1	-1	0
CC12CC3CC(C)(C1)CC(CNC(=O)c1cccs1)(C3)C2	12	-1	-7	0
COc1cc(Nc2nc(Nc3nc4ccccc4n3C)nc3c2ncn3-c2ccsc2)cc(OC)c1OC	37*	-2	14	0
CCc1nnc(SCC(=O)N2c3ccccc3Sc3ccccc32)n1N	7	2	6	0
CCOC(=O)/C(C(N)=O)=C(\O)C(=O)/C=C(\O)c1ccc(C)cc1	-5	1	0	0
CSc1nnc(NC(=O)c2ccccc2C)s1	41*	-9	3	0

Assay outcomes: PubChem BioAssay, The Scripps Research Institute Molecular Screening Center
